In PubChem BioAssay AID651658 (Broad Institute, 2012):
The campaign covered roughly 340,000 compounds. About 5,100 (1.5%) were called active. Only a selection was taken, and actives are over-represented in it overall. Values without a mark were called inactive.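 Rule for the calls: active = mean Tm shift, scaled 0 neutral to 100 positive control, at about 1.3% or above, every replicate too (limit read from the data); inconclusive = no clear call, values can overlap the other calls; inactive = the rest.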

molecular target: Fibroblast growth factor 22 (Homo sapiens) (UniProt Q9HCT0); experiment: binders of human FGF22 protein, primary screen, FGF22 synaptogenesis inhibitor project, biophysical, thermal shift, single point (AID 651658); settings: recombinant FGF22 thermal shift, SYPRO orange fluorescence; at 9.99 µM; stronger effect = higher value; percent of sucrose octasulfate shift, DMSO zero
Sequence (Q9HCT0 whole entry, looked up): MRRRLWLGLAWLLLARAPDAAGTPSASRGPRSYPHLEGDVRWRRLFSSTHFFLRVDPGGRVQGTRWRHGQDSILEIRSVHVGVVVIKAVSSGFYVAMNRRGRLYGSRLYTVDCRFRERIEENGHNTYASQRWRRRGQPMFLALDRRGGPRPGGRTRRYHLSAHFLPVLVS

Going from `COc1ccc(NC(=O)N(C)C[C@H]2Oc3cc(-c4ccncc4)ccc3S(=O)(=O)N([C@H](C)CO)C[C@H]2C)cc1` to `COc1ccc(NC(=O)N(C)C[C@H]2Oc3cc(-c4ccncc4)ccc3S(=O)(=O)N([C@@H](C)CO)C[C@H]2C)cc1`, the activity (Tm shift, normalised) falls from 0.949% to -0.124%.

Going from `COc1cccc(S(=O)(=O)N(C)C[C@@H]2Oc3cc(C4=CCCCC4)ccc3S(=O)(=O)N([C@H](C)CO)C[C@H]2C)c1` to `C[C@H](CO)N1C[C@H](C)[C@@H](CN(C)S(=O)(=O)c2ccc(F)cc2)Oc2cc(C3=CCCC3)ccc2S1(=O)=O`, the activity (Tm shift, normalised) falls from 0.057% to -0.123%.

First: Cc1ccc(-c2ccc3c(c2)O[C@H](CN(C)C(=O)Nc2ccc(C(F)(F)F)cc2)[C@@H](C)CN([C@H](C)CO)S3(=O)=O)cc1
Second: CC(=O)N(C)C[C@@H]1Oc2cc(-c3ccncc3)ccc2S(=O)(=O)N([C@@H](C)CO)C[C@H]1C
The activity (Tm shift, normalised) of the first is higher: 0.037% for the first, -0.496% for the second.

Going from `C[C@H](CO)N1C[C@H](C)[C@H](CN(C)C(=O)Nc2ccc3c(c2)OCO3)Oc2cc(C#Cc3ccncc3)ccc2S1(=O)=O` to `C[C@H]1CN([C@@H](C)CO)S(=O)(=O)c2ccc(C#Cc3ccncc3)cc2O[C@@H]1CN(C)C(=O)Nc1ccc2c(c1)OCO2`, the activity (Tm shift, normalised) rises from -0.273% to 0.074%.

Compared with `CC(C)CC#Cc1cnc2c(c1)C(=O)N([C@@H](C)CO)C[C@H](C)[C@@H](CN(C)C(=O)c1cccc(F)c1)O2`, `C[C@H](CO)N1C[C@H](C)[C@H](CN(C)C(=O)Nc2ccc(F)cc2)Oc2ncc(-c3cc4ccccc4o3)cc2C1=O` is higher in activity (Tm shift, normalised): -0.381% for the first, -0.101% for the second.

First: CN1c2ccc(-c3ccccc3F)cc2[C@@H]2[C@@H](CCN2C(=O)CN2CCOCC2)[C@H]1CO
Second: CN(C)CC(=O)N1CCCCN2[C@@H](CO)[C@H](c3ccc(-c4cccnc4)cc3)[C@@H]2C1
The activity (Tm shift, normalised) of the first is lower: -0.099% for the first, 0.193% for the second.

Going from `O=C(C[C@H]1C[C@@H]2c3cc(NC(=O)C4CCC4)ccc3O[C@@H]2[C@H](CO)O1)NCCN1CCCCC1` to `O=C(C[C@@H]1C[C@H]2c3cc(NC(=O)Nc4ccccc4F)ccc3O[C@H]2[C@@H](CO)O1)NC1CCCCC1`, the activity (Tm shift, normalised) rises from 0.001% to 0.159%.

First: O=C1C[C@@](C(=O)NCC(F)(F)F)(c2ccc([N+](=O)[O-])cc2)[C@@H](c2ccc(CO)cc2I)N1C1CCCCC1
Second: C[C@@H]1CCCCO[C@@H](CN(C)Cc2ccc(C(=O)O)cc2)[C@H](C)CN([C@@H](C)CO)C(=O)c2cc(NC(=O)Nc3ccc(C(F)(F)F)cc3)ccc2O1
The activity (Tm shift, normalised) of the first is higher: 0.18% for the first, -0.357% for the second.

Compared with `CCC(=O)N1C[C@@H](C)[C@@H](OC)CN(C)C(=O)c2ccc(NC(=O)c3ccccc3)cc2OC[C@H]1C`, `C[C@@H]1CCCCO[C@H](CN(C)Cc2ccccc2)[C@@H](C)CN([C@H](C)CO)C(=O)c2cc(NC(=O)Cc3ccccc3)ccc2O1` is higher in activity (Tm shift, normalised): -0.17% for the first, 0.467% for the second.

Compared with `COc1ccc2c3c([nH]c2c1)[C@H](CO)N(C(=O)C1CCCCC1)CC31CCN(C(=O)c2ccncc2)CC1`, `O=C(c1ccncc1)N1C[C@@H]2[C@H](c3ccccc31)[C@H](CO)N2C(=O)c1ccncc1` is higher in activity (Tm shift, normalised): -0.034% for the first, 1.08% for the second.

Compared with `CC(C)NC(=O)N(C)C[C@H]1OCCCC[C@H](C)Oc2ccc(NC(=O)CCC(F)(F)F)cc2C(=O)N([C@@H](C)CO)C[C@@H]1C`, `C[C@@H]1CN([C@H](C)CO)C(=O)c2cc(NC(=O)Cc3ccccc3)ccc2O[C@@H](C)CCCCO[C@@H]1CN(C)Cc1ccncc1` is higher in activity (Tm shift, normalised): -0.59% for the first, -0.393% for the second.

First: COc1ccc(CN(C)C[C@H]2OCCCC[C@@H](C)Oc3ccc(NS(=O)(=O)c4ccccc4)cc3C(=O)N([C@@H](C)CO)C[C@@H]2C)cc1
Second: COc1ccc(S(=O)(=O)Nc2ccc3c(c2)C(=O)N([C@H](C)CO)C[C@H](C)[C@@H](CN(C)Cc2ccccc2)OCCCC[C@@H](C)O3)cc1
The activity (Tm shift, normalised) of the first is higher: 0.068% for the first, -0.202% for the second.

Compared with `Cc1ccc(S(=O)(=O)N(C)C[C@@H]2OCCCC[C@@H](C)Oc3ccc(NS(=O)(=O)c4ccccc4)cc3C(=O)N([C@H](C)CO)C[C@@H]2C)cc1`, `Cc1ccc(S(=O)(=O)N(C)C[C@@H]2OCCCC[C@@H](C)Oc3ccc(NS(=O)(=O)c4ccc(F)cc4)cc3C(=O)N([C@H](C)CO)C[C@H]2C)cc1` is lower in activity (Tm shift, normalised): -0.059% for the first, -0.311% for the second.

With `C[C@@H]1CN([C@H](C)CO)C(=O)c2cc(NC(=O)Nc3ccc(C(F)(F)F)cc3)ccc2O[C@@H](C)CCCCO[C@@H]1CN(C)Cc1ccc(C(F)(F)F)cc1` the activity (Tm shift, normalised) was 0.296%.

For `C[C@@H]1CN([C@@H](C)CO)S(=O)(=O)c2ccc(-c3ccncc3)cc2O[C@@H]1CN(C)C(=O)Nc1ccc(F)cc1`, the activity (Tm shift, normalised) was 1.27% (active).
`Cc1ccc(S(=O)(=O)N(C)C[C@@H]2Oc3cc(C4=CCCC4)ccc3S(=O)(=O)N([C@@H](C)CO)C[C@@H]2C)cc1` was tested, and the activity (Tm shift, normalised) was 1.23% (active).
For `C[C@H]1CN([C@@H](C)CO)S(=O)(=O)c2ccc(C3=CCCC3)cc2O[C@H]1CN(C)C(=O)Nc1ccc2c(c1)OCO2`, the activity (Tm shift, normalised) was 1.26% (active).
For `C[C@@H]1CN([C@H](C)CO)S(=O)(=O)c2ccc(-c3ccncc3)cc2O[C@@H]1CN(C)C(=O)Nc1ccc(C(F)(F)F)cc1`, the activity (Tm shift, normalised) was 1.48% (active).
With `C[C@@H]1CCCCO[C@@H](CN(C)Cc2ccc(C(=O)O)cc2)[C@@H](C)CN([C@@H](C)CO)C(=O)c2cc(NC(=O)Nc3ccc(C(F)(F)F)cc3)ccc2O1` the activity (Tm shift, normalised) was 10.4% (active).
For `C[C@@H]1CCCCO[C@@H](CN(C)Cc2ccncc2)[C@H](C)CN([C@H](C)CO)C(=O)c2cc(NC(=O)Cc3ccccc3)ccc2O1`, the activity (Tm shift, normalised) was 25.7% (active).
For `COc1ccc(S(=O)(=O)Nc2ccc3c(c2)C(=O)N([C@@H](C)CO)C[C@H](C)[C@H](CN(C)Cc2ccc(C(=O)O)cc2)OCCCC[C@@H](C)O3)cc1`, the activity (Tm shift, normalised) was 2.26% (active).
With `Cc1ccc(S(=O)(=O)Nc2ccc3c(c2)C(=O)N([C@H](C)CO)C[C@@H](C)[C@H](CN(C)S(=O)(=O)c2ccc(C)cc2)OCCCC[C@@H](C)O3)cc1` the activity (Tm shift, normalised) was 31.1% (active).
